Rows were chosen to be rich in hits. Some 2.8% of all compounds tested hit in one or more screens of this group.
PAFAH1B2 inh – PAFAH1B2 (human) inhibition; P68402; recombinant PAFAH1B2, FP-rhodamine activity probe, fluorescence polarization; inhibition, % at 3.39 µM; hit rate 1.2% among 340,000;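 active means inhibition above the mean of all tested compounds plus 3 SD, cut at about 24% in these data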;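 further: 0% = enzyme with DMSO and 100% = wells lacking PAFAH1B2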
HTRA1 inh – blocks human HTRA1 serine peptidase. Q92743. recombinant HTRA1, FP-rhodamine activity-based probe, fluorescence polarization. inhibition, % at 5.96 µM. hit rate 0.5% among 340,000. AID 504803; in the data active means inhibition above about 36%;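 further: 0% = enzyme with DMSO and 100% = wells lacking enzyme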
PAFAH1B3 FP inh – blocks human PAF acetylhydrolase 1B catalytic subunit 3 | AID 492972 | hit rate 0.28% among 340,000 | recombinant PAFAH1B3, FP-rhodamine probe, fluorescence polarization | inhibition, % at 3.39 µM;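 active means inhibition above the screen-wide average of all tested compounds plus 3 SD, cut at about 25% in these data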;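 further: 0% = enzyme with DMSO only and 100% = wells lacking PAFAH1B3 protein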
DAGLB inh – blocks human DAGLB lipase activity; Q8NCG7; HEK293T DAGLB membrane lysate, EnzChek fluorogenic substrate; inhibition, % at 5.17 µM; hit rate 0.059% among 340,000; in the data active means inhibition above about 34%;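 further: 0% = enzyme with vehicle and 100% = wells lacking enzyme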
Target sequence (Q8NCG7 whole entry, looked up): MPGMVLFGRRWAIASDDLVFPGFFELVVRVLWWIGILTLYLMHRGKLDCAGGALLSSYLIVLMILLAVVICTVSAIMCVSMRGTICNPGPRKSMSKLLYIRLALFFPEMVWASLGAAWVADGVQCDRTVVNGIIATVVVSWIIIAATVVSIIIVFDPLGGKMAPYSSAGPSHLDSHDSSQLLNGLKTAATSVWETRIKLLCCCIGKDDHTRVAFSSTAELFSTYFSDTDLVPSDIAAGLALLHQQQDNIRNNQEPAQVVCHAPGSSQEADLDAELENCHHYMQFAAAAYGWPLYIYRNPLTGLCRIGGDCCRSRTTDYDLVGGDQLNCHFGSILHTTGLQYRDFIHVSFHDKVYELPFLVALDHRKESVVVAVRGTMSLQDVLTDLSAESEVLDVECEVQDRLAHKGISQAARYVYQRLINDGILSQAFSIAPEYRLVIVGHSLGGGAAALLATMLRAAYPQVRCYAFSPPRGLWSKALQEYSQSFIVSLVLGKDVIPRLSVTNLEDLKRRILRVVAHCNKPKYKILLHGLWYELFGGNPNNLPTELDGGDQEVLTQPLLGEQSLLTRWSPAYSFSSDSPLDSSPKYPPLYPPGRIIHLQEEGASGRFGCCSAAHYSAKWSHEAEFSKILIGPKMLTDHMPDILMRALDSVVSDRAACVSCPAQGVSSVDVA
pPAFAH inh – pPAFAH (human) enzyme inhibition; hit rate 1.5% among 330,000; inhibition, % at 3.39 µM; AID 463082; recombinant pPAFAH, FP-rhodamine probe fluorescence polarization;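 active means inhibition above the mean inhibition across the screen plus 3 SD, cut at about 25% in these data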;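 further: inhibitors block binding of the rhodamine activity-based probe so polarization drops; 0% = enzyme with DMSO and 100% = wells lacking pPAFAH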
PAFAH2 FP inh – inhibitors of human PAFAH2 | hit rate 0.99% among 340,000 | inhibition, % at 3.39 µM | Q99487 | recombinant PAFAH2, FP-rhodamine activity probe, fluorescence polarization;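 active means inhibition above the mean over all tested compounds plus 3 SD, cut at about 30% in these data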;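 further: inhibitors block probe labeling of enzyme so polarization drops; 0% = enzyme with DMSO and 100% = wells lacking PAFAH2 protein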
HTRA1 inh conf – HTRA1 (human) inhibition, confirmation. hit rate 66% among 1,600. shares compounds with HTRA1 inh. recombinant HTRA1, FP-rhodamine activity-based probe, fluorescence polarization. inhibition, % at 5.96 µM. AID 540248;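 active means mean inhibition over three repeats above a set limit taken from the earlier primary screen, cut at about 37% in these data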;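 further: 0% = HTRA1 with DMSO and 100% = wells lacking HTRA1; inhibitors block probe binding so polarization drops and inhibition rises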
The depositor's hits bear a star; / = no result shown.

SMILES	PAFAH1B2 inh	HTRA1 inh	PAFAH1B3 FP inh	DAGLB inh	pPAFAH inh	PAFAH2 FP inh	HTRA1 inh conf
CC(=O)c1c(C)[nH]c(C(=O)COC(=O)c2ccc(Cl)nc2)c1C	-5	1	11	1	-4	2	/
COc1cc2ncc(S(=O)(=O)c3ccccc3)c(N3CCCC(C)C3)c2cc1OC (stereo not given)	4	-49	-2	-6	-3	6	/
Oc1ccccc1C=NNC(=S)Nc1ccc(F)cc1	7	45*	10	11	/	28	46*
COc1cccc(/C=N/NC(=O)c2oc3nc(-c4ccccc4)cc(-c4ccco4)c3c2N)c1	4	8	2	-3	17	4	/
CC1=CC(C)(C)Nc2ccccc21	6	-2	7	1	5	2	/
CC(=O)c1ccc2c(c1)C1C=CCC1C(c1ccc(S(=O)(=O)N3CCOCC3)cc1)N2 (stereo not given)	4	5	4	7	12	-3	/
O=C(C=C(O)c1ccc(Cl)cc1)C(=O)NNC(=O)C(O)(c1ccccc1)c1ccccc1	4	41*	8	19	/	10	36*
O=C1NC(=Nc2ccccc2)S/C1=C\c1cccnc1	5	0	9	4	7	10	/
CCOC(=O)COn1c(=O)c(-c2cccs2)[n+]([O-])c2ccccc21	7	42*	7	1	11	8	10
O=C(CCl)N1c2ccccc2Oc2ccc3ccccc3c21	24	80*	30*	-39	/	30*	-20
O=C1CC(/C=C/c2ccco2)=Nc2ccccc2N1	6	43*	10	4	26*	7	-1
CC(C)CC(=O)Nc1ccc(-c2nc3ccccc3c(=O)o2)cc1	4	-28	-5	0	7	-14	/
CCN(CC)c1ccc(N=C2C(=O)Nc3ccccc32)cc1	0	63*	4	2	29*	5	44*
Oc1ccccc1N=Cc1c(O)ccc2ccccc12	0	63*	22	1	/	21	78*
COc1cccc(CN2CC(C(=O)NCc3ccc(Cl)s3)CCC2=O)c1 (stereo not given)	7	-6	8	-3	/	3	/
CCCCCC/C(C)=C1/SC(=S)NC1=O	21	-36	5	11	3	-4	/
COc1ccc(-c2c[n+]3c4n2CCCCC4=C(c2ccc(Br)cc2)C3)cc1	0	52*	0	11	16	-1	21
Cc1ccc(NS(=O)(=O)c2cc([N+](=O)[O-])ccc2NNC(=S)Nc2cc(C)ccc2C)c(C)c1	2	36	3	33	23	17	/
CN(C)c1nc(N/N=C/c2ccccc2O)nc(Nc2ccc(F)cc2)n1	4	-33	7	2	2	-5	/
O=C(O)[C@H]1CCCC[C@H]1C(=O)Nc1ccc(Nc2ccccc2)cc1	5	67*	4	4	15	9	21
CCN(CC)S(=O)(=O)c1cccc(NC(=O)COC(=O)c2n[nH]c(=O)c3ccccc23)c1	5	-1	4	0	-4	6	/
Cc1ccc2c(c1)c(C)cc[n+]2Cc1ccccc1	3	42*	0	2	2	6	6
Nn1cnnc1N/N=C/c1cc(Br)cc(Br)c1O	0	53*	18	4	8	-4	51*
Cc1cccc(C)c1NC(=O)C(=O)NCC1CCCN1S(=O)(=O)c1cccs1 (stereo not given)	4	-3	2	1	2	4	/
Oc1ccc(O)c(C=NNC(=S)NC2CC3CC2C2C=CCC32)c1 (stereo not given)	/	47*	/	8	/	/	73*
SMILES	PAFAH1B2 inh	HTRA1 inh	PAFAH1B3 FP inh	DAGLB inh	pPAFAH inh	PAFAH2 FP inh	HTRA1 inh conf
COC(=O)CCN1CCC2CC1c1cc(-c3cccc(C)c3)ccc12 (stereo not given)	2	1	9	-2	/	-6	/
COc1cccc(OC)c1C(=O)NNS(=O)(=O)c1ccc2ccccc2c1	4	-3	-2	0	/	-1	/
Oc1ccc2ccccc2c1/C=N/Nc1nnc(-c2ncc[nH]2)c2ccccc12	2	38*	18	5	14	2	100*
O=C1c2cccc3c(O)ccc(c23)C(=O)N1Cc1ccccc1	26*	66*	35*	-276	31*	50*	46*
O=C(Nc1ccc2c(c1)OCO2)c1cccc(S(=O)(=O)N2CCOCC2)c1	-2	-3	2	-2	2	2	/
O=C(Oc1c(CN2CCOCC2)cc(Cl)c2cccnc12)c1ccccc1Br	2	39*	11	-5	6	6	27
O=C(NC(=S)Nc1cnc2ccccc2c1)c1ccccc1	-3	-24	9	-5	3	-1	/
O=C(c1ccccc1NS(=O)(=O)c1ccc(F)cc1)N1CCCCC1	16	0	6	-2	5	-4	/
Cc1cc2cc(CNC(=S)Nc3ccc(OC(F)(F)F)cc3)ccc2n1C	2	41*	-2	11	4	0	11
Cc1ccc(C(=O)NCC(=O)OCc2c(F)cccc2Cl)s1	4	-8	3	-3	2	8	/
CCCCN(Cc1nc2ccccc2c(=O)[nH]1)C(=O)c1nn(C)c(=O)c2ccccc12	42*	85*	76*	1	/	81*	0
CC(C)c1ccc(NC(=O)Nc2cc3sccc3n2C)cc1	-2	47*	-3	3	12	13	9
COc1ccc2[nH]c(C(=O)O)c(CCN3C(=O)c4ccc(C(=O)O)cc4C3=O)c2c1	-3	12	0	0	4	-5	/
O=C(O)c1cc(N2N=C(C(F)(F)F)/C(=C/C=C/c3ccco3)C2=O)ccc1Cl	32*	41*	37*	18	/	59*	14
O=C(CN1CCN(S(=O)(=O)c2ccc(Cl)cc2)CC1)c1ccc(O)c(O)c1	33*	43*	6	3	16	4	44*
Cc1ccc(NC(=S)N/N=C/c2ccc([N+](=O)[O-])s2)cc1	2	59*	12	19	9	5	59*
CC(C)=CC(=O)N1CCC(N2CCC(C(=O)NCC3CCCO3)CC2)CC1 (stereo not given)	5	4	3	0	6	4	/
CCOC(=O)c1c(S(=O)(=O)N2CCCCC2C)c(C)n(C)c1C (stereo not given)	5	7	9	1	3	6	/
N#CC1=C(N)Oc2ccc3ccc(O)cc3c2C1c1ccsc1 (stereo not given)	93*	126*	114*	-5	/	98*	58*
N#C/C(=C\c1ccc(O)c(O)c1)C(=O)N1CCCC1	7	10	11	0	8	5	/
CCn1c2ccccc2c2c3ncc4cccn4c3ccc21	1	47*	0	1	22	-2	-17

From PubChem BioAssay
